The supplement of paper PMC10849652
Targets with a hit are over-represented here; the source holds about 7,900 in all. About 0.6% of all pairs of compound and target were hits. Unmarked numbers belong to inactive results.

Key:
Experiment in all cases: log2 fold change, soluble protein after heating vs DMSO (PISA); higher = thermal stabilisation; K562 cells, 10 uM, 30 min; active = over 0.2 and 3.5 SD of the protein, either way, in both replicates (recomputed)
[1] = compound: COC1=CC=C(C=C1)CN2C=CC3=C2C=C(C=C3)C(=O)NO
Summary of the method: (§1)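 For each measurement, 10 μM compound was applied for 30 min to K562 cells at 2×10^6 cells/mL. Aliquots were heated for 3 min across 48°C-58°C, pooled, and extracted in PBS with 0.5% NP-40 at 4°C; the supernatant after 21,000xg for 90 min was soluble protein. This was quantified by TMTpro 16plex LC-MS/MS with channel sums equalised, and thermal stability was reported relative to control samples from duplicates, on a log2 fold-change scale.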

[2] = compound: CON(C)C(=O)N1N=C(c2cc(F)ccc2F)S[C@@]1(CCCN)c1ccccc1 [filanesib]
Summary of the method: as §1

[3] = compound: CO[C@H]1C[C@@H]2CC[C@@H](C)[C@@](O)(O2)C(=O)C(=O)N2CCCC[C@H]2C(=O)O[C@H]([C@H](C)C[C@@H]2CC[C@H](n3cnnn3)[C@H](OC)C2)CC(=O)[C@H](C)/C=C(\C)[C@@H](O)[C@@H](OC)C(=O)[C@H](C)C[C@H](C)/C=C/C=C/C=C/1C [zotarolimus]
Summary of the method: as §1

[4] = compound: COc1cc(C(=O)O)ccc1NC(=O)[C@@H]1N[C@@H](CC(C)(C)C)[C@](C#N)(c2ccc(Cl)cc2F)[C@H]1c1cccc(Cl)c1F [idasanutlin]
Summary of the method: as §1

[5] = compound: COc1cc(Nc2ncc3c(n2)-c2ccc(Cl)cc2C(c2c(F)cccc2OC)=NC3)ccc1C(=O)O [alisertib]
Summary of the method: as §1

[6] = compound: COc1cc2nc(-c3cc(F)ccc3O)nc(N[C@@H]3CNC[C@H]3C(C)(C)O)c2cc1OC
Summary of the method: as §1

[7] = compound: COc1cc2ncnc(Nc3ccc(F)c(Cl)c3)c2cc1OCCCN1CCOCC1 [gefitinib]
Summary of the method: as §1

[8] = compound: COc1cccc2cc(-c3nc([C@H]4CC[C@H](C(=O)O)CC4)n4ncnc(N)c34)[nH]c12
Summary of the method: as §1

[9] = compound: CS(=O)(=O)CCNCc1ccc(-c2ccc3ncnc(Nc4ccc(OCc5cccc(F)c5)c(Cl)c4)c3c2)o1 [lapatinib]
Summary of the method: as §1

[10] = compound: CS(=O)(=O)N1CCN(Cc2cc3nc(-c4cccc5[nH]ncc45)nc(N4CCOCC4)c3s2)CC1 [pictilisib]
Summary of the method: as §1

[11] = compound: CS(=O)(=O)c1ccc(-c2cnc(N)c(C(=O)Nc3ccccc3)n2)cc1
Summary of the method: as §1

[12] = compound: C[C@@H](Oc1cc(-c2cnn(C3CCNCC3)c2)cnc1N)c1c(Cl)ccc(F)c1Cl [crizotinib]
Summary of the method: as §1

[13] = compound: C[C@@H]1COCCN1C2=NC(=NC(=C2)C3(CC3)S(=O)(=O)C)C4=C5C=CNC5=CC=C4
Summary of the method: as §1

[14] = compound: C[C@H](C1=CC=C(C=C1)C(=O)NC2=C3C=CNC3=NC=C2)N
Summary of the method: as §1

[15] = compound: C[C@H](Nc1ncnc2nc[nH]c12)c1cc2cccc(Cl)c2c(=O)n1-c1ccccc1 [duvelisib]
Summary of the method: as §1

[16] = compound: Cc1cc(Nc2cc(CN3CCOCC3)c3nc(C)c(Cc4ccc(Cl)cc4F)n3n2)n[nH]1 [gandotinib]
Summary of the method: as §1

[17] = compound: Cc1cc(Nc2cc(N3CCN(C)CC3)nc(Sc3ccc(NC(=O)C4CC4)cc3)n2)n[nH]1 [tozasertib]
Summary of the method: as §1

[18] = compound: Cc1cc(SCc2sc(-c3ccc(C(F)(F)F)cc3)nc2C)ccc1OCC(=O)O
Summary of the method: as §1

[19] = compound: Cc1ccc(-n2nc(C(C)(C)C)cc2NC(=O)Nc2ccc(OCCN3CCOCC3)c3ccccc23)cc1 [doramapimod]
Summary of the method: as §1

[20] = compound: Cc1ccc(C(=O)N(CCCN)[C@@H](c2nc3cc(Cl)ccc3c(=O)n2Cc2ccccc2)C(C)C)cc1 [ispinesib]
Summary of the method: as §1

UniProt O94901, sequence (O94901 whole entry, looked up): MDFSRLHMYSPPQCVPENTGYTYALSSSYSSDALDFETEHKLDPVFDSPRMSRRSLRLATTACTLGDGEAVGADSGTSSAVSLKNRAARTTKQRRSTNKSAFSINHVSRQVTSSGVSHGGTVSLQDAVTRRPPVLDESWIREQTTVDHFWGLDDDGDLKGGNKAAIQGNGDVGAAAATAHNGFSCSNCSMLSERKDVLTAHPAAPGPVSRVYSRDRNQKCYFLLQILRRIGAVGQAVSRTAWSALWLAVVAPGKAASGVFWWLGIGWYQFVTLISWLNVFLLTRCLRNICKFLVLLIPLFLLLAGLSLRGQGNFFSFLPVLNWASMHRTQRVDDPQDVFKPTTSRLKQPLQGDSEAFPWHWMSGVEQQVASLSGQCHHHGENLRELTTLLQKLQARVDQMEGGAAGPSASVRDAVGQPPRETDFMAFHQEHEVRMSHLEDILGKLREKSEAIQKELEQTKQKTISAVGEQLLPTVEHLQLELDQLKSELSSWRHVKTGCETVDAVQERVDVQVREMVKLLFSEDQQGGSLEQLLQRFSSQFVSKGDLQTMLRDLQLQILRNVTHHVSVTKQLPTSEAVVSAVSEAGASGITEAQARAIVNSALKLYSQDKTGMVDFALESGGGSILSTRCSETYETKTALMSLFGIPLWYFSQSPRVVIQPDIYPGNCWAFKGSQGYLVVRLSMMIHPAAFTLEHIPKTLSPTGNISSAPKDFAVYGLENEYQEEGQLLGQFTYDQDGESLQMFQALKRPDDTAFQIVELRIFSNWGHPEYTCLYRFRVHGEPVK
UniProt P36897, sequence (P36897 whole entry, looked up): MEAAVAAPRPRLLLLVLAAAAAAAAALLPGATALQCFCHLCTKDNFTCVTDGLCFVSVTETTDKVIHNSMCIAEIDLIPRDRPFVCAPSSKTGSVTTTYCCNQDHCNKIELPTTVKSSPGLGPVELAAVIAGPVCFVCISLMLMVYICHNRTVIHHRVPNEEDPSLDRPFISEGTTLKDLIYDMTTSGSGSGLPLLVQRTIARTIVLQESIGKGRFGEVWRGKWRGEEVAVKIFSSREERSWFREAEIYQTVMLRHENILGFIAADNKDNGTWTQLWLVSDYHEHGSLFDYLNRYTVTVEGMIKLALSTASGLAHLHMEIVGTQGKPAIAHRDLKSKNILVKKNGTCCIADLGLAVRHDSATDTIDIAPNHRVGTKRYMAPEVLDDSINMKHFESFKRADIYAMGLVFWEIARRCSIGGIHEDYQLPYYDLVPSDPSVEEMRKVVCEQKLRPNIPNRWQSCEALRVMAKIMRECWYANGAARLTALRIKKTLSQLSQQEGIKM
UniProt Q9ULP9, sequence (Q9ULP9 whole entry, looked up): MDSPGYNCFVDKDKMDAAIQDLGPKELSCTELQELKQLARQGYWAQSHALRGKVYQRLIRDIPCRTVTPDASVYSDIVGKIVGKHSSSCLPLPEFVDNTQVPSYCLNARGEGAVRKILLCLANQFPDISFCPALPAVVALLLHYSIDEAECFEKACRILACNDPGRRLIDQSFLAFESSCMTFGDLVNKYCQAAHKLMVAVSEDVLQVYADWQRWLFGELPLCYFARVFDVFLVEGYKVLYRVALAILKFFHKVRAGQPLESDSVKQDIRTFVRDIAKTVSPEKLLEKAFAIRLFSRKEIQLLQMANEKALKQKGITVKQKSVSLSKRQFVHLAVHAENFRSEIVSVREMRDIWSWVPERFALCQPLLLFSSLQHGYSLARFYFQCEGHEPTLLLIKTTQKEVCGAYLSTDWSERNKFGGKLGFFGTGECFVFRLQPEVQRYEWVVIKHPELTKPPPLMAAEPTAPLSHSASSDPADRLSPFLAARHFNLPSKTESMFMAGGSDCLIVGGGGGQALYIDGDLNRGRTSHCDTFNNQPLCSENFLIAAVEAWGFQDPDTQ
UniProt P12235, sequence (P12235 whole entry, looked up): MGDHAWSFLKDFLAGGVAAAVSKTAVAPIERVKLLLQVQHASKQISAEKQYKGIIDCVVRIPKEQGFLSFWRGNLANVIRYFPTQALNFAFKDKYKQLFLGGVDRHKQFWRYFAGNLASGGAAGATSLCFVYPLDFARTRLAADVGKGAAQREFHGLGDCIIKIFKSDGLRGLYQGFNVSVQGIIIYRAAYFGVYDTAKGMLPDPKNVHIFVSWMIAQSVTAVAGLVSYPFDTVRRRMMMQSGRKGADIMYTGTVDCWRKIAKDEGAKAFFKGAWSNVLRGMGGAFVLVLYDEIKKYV
UniProt Q9H2G2, sequence (Q9H2G2 whole entry, looked up): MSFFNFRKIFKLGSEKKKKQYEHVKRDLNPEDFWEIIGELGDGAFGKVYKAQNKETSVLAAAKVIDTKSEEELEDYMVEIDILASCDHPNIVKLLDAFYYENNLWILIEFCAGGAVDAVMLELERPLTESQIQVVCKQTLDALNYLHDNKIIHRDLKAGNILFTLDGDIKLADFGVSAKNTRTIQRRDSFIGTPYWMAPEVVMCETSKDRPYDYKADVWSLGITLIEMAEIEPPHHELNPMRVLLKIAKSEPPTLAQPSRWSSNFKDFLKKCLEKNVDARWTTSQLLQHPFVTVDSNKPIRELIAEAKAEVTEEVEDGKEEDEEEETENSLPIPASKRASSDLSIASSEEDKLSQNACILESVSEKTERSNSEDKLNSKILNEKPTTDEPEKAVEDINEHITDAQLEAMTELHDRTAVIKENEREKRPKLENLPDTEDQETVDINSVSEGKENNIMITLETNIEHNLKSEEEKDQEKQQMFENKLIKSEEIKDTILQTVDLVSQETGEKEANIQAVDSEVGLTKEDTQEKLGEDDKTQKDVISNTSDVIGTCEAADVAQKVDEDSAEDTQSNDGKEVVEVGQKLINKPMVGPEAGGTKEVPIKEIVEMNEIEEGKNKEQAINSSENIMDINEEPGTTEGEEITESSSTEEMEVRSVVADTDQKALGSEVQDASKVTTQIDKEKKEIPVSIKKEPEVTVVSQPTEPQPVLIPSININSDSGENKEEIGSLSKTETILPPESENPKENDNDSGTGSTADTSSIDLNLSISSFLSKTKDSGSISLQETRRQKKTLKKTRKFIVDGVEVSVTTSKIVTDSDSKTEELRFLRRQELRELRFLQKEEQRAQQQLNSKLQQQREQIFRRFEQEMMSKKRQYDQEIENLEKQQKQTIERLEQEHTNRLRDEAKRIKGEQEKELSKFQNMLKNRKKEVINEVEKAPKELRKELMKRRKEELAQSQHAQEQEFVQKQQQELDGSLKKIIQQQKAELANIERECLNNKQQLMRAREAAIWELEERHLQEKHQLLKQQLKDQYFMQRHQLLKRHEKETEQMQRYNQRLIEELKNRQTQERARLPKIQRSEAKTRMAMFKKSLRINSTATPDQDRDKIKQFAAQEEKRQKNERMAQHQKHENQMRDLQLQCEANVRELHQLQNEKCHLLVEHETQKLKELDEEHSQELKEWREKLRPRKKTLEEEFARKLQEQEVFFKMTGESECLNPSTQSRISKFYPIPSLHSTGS
UniProt Q8WUH2, sequence (Q8WUH2 whole entry, looked up): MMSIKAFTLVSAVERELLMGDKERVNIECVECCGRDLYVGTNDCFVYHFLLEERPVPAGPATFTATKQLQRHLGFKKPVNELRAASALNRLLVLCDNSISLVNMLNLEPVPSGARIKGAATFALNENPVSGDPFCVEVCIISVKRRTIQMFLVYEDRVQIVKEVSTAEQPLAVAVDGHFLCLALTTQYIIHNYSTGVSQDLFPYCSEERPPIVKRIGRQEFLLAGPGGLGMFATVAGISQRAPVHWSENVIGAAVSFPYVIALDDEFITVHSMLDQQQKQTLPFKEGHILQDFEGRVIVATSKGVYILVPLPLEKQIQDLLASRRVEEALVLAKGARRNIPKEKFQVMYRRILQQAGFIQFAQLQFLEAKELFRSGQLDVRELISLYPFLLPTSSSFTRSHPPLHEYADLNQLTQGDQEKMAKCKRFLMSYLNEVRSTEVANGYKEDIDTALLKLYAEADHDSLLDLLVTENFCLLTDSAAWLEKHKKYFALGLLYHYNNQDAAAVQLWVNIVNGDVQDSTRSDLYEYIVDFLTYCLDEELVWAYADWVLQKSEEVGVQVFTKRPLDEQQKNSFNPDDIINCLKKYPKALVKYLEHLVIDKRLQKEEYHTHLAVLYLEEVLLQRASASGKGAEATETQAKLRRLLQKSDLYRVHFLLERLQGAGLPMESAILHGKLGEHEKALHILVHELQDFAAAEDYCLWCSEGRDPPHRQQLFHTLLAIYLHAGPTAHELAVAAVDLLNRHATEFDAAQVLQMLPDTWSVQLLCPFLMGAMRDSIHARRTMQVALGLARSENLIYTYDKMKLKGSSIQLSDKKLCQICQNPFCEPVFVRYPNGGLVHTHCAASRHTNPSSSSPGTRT
UniProt Q8TC07, sequence (Q8TC07 whole entry, looked up): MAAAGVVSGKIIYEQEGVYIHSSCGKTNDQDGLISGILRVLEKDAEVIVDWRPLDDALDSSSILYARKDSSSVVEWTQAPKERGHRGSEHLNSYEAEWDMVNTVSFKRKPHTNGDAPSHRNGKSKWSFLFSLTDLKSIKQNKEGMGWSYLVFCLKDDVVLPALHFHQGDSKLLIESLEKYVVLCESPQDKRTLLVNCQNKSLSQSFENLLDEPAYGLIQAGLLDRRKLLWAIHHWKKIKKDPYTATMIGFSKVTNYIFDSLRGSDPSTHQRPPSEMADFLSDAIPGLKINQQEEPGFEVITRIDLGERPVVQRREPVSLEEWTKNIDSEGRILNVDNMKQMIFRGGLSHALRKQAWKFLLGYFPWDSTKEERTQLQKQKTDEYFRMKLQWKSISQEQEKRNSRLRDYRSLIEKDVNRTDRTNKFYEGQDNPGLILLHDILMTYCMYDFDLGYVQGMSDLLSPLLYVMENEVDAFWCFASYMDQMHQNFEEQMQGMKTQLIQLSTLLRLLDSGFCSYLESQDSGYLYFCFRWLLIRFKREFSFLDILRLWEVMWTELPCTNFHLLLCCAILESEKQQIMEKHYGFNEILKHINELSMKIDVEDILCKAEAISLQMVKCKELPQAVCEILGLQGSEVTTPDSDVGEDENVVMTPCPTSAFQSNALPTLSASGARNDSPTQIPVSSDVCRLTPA

| Target | log2 fold change [1] | log2 fold change [2] | log2 fold change [3] | log2 fold change [4] | log2 fold change [5] | log2 fold change [6] | log2 fold change [7] | log2 fold change [8] | log2 fold change [9] | log2 fold change [10] | log2 fold change [11] | log2 fold change [12] | log2 fold change [13] | log2 fold change [14] | log2 fold change [15] | log2 fold change [16] | log2 fold change [17] | log2 fold change [18] | log2 fold change [19] | log2 fold change [20] |
| --- | --- | --- | --- | --- | --- | --- | --- | --- | --- | --- | --- | --- | --- | --- | --- | --- | --- | --- | --- | --- |
| SMPD4 isoform 4 (UniProt Q9NXE4) | 0.051 | -0.223 | 0.011 | -0.049 | 0.145 | -0.109 | 0.02 | -0.043 | -0.013 | -0.034 | -0.026 | -0.215 | 0.005 | 0.01 | 0.091 | -0.133 | -0.086 | 0.025 | 0.002 | -0.255 |
| SLC30A7 (UniProt Q8NEW0) | -0.105 | -0.086 | -0.025 | -0.121 | -0.019 | 0.088 | 0.017 | 0.184 | -0.013 | 0.028 | -0.01 | 0.014 | -0.022 | -0.048 | 0.081 | -0.348 (active) | -0.05 | -0.007 | -0.057 | -0.016 |
| TGFBR1 isoform 2 (UniProt P36897) | 0.004 | -0.001 | -0.217 | -0.007 | -0.05 | 0.06 | -0.029 | -0.041 | 0.063 | -0.073 | 0.254 (active) | 0.133 | -0.031 | 0.024 | -0.019 | 0.101 | 0.026 | 0.014 | -0.005 | -0.156 |
| TGFBRAP1 (UniProt Q8WUH2) | 0.092 | -0.006 | -0.031 | -0.137 | 0.046 | 0.092 | 0.047 | -0.103 | -0.098 | -0.136 | -0.081 | -0.367 | 0.051 | 0.067 | -0.088 | -0.142 | 0.051 | 0.087 | 0 | -0.221 |
| SUN1 isoform 9 (UniProt O94901) | -0.062 | 0.084 | 0.162 | 0.02 | -0.059 | -0.14 | -0.053 | 0.122 | 0.052 | -0.002 | -0.03 | -0.067 | -0.005 | 0.006 | -0.059 | -0.052 | -0.047 | -0.017 | 0.089 | -0.324 (active) |
| SLC25A4 (UniProt P12235) | -0.012 | -0.024 | -0.018 | 0.003 | 0.014 | 0.039 | 0.006 | -0.012 | -0.026 | 0.115 | 0.004 | 0.112 | 0.093 | 0.01 | 0.012 | -0.004 | -0.072 | -0.034 | -0.053 | 0.028 |
| SLK isoform 2 (UniProt Q9H2G2) | 0.001 | 0.042 | -0.007 | -0.008 | -0.045 | -0.103 | 0.025 | -0.079 | -0.193 | 0.212 (active) | 0.016 | -0.068 | 0.07 | 0.014 | 0.072 | 0.102 | -0.225 | 0.052 | -0.118 | 0.021 |
| SOAT1 (UniProt P35610) | 0 | -0.1 | 0.363 (active) | -0.184 | -0.02 | -0.118 | 0.137 | 0.045 | 0.068 | 0.067 | 0.066 | 0.139 | 0.094 | -0.018 | 0.069 | 0.079 | -0.021 | -0.026 | 0.448 (active) | 0.158 |
| STAM2 (UniProt O75886) | -0.006 | 0.059 | -0.018 | -0.06 | 0.015 | 0.001 | 0.002 | -0.066 | -0.018 | 0.055 | 0.114 | -0.008 | 0.041 | -0.049 | -0.031 | -0.126 | 0.054 | 0.028 | -0.022 | -0.049 |
| TBC1D15 isoform 3 (UniProt Q8TC07) | -0.063 | 0 | 0.039 | -0.058 | -0.052 | -0.065 | 0.015 | -0.06 | 0.032 | -0.009 | -0.012 | -0.275 | -0.032 | 0.036 | -0.031 | -0.191 | 0.061 | 0.064 | 0.017 | -0.154 |
| SRFBP1 (UniProt Q8NEF9) | 0.013 | 0.193 | -0.021 | -0.018 | -0.027 | 0.306 | 0.06 | -0.072 | 0.13 | -0.065 | -0.053 | -0.029 | -0.21 | 0.061 | -0.039 | 0.083 | 0.055 | -0.028 | 0.007 | -0.055 |
| SPCS2 (UniProt Q15005) | 0.5 (active) | -0.061 | 0.018 | -0.039 | 0.008 | 0.092 | 0.03 | -0.021 | 0.002 | -0.006 | 0.032 | 0.001 | 0.02 | -0.036 | 0.035 | -0.007 | -0.015 | -0.013 | 0.047 | 0.085 |
| SPAG9 (UniProt O60271) | 0.005 | -0.041 | -0.011 | 0 | -0.034 | -0.034 | -0.01 | -0.031 | -0.026 | 0.041 | 0.046 | -0.056 | -0.002 | 0.065 | -0.017 | -0.034 | 0.049 | 0.012 | 0.023 | -0.188 |
| SPECC1 (UniProt Q5M775) | -0.357 (active) | 0.064 | 0.038 | -0.111 | -0.019 | -0.014 | 0.028 | 0.309 (active) | -0.006 | 0.08 | -0.104 | -0.085 | -0.02 | 0.045 | 0.014 | -0.18 | 0.007 | -0.036 | 0.137 | -0.079 |
| THRAP3 (UniProt Q9Y2W1) | 0.087 | 0.155 | -0.117 | 0.12 | -0.095 | -0.127 | 0.15 | 0.13 | 0.066 | 0.005 | 0.014 | 0.04 | 0.019 | -0.111 | 0.044 | -0.003 | -0.078 | -0.071 | 0.133 | -0.043 |
| TBC1D24 (UniProt Q9ULP9) | 0.032 | -0.145 | 0.006 | -0.127 | -0.102 | -0.028 | 0.007 | 0.05 | 0.032 | -0.082 | 0.018 | -0.235 | 0.08 | -0.014 | 0.04 | -0.361 | -0.119 | 0.073 | 0.061 | -0.218 |
